Measurements as given in PubChem BioAssay AID1851 (National Center for Advancing Translational Sciences (NCATS), 2009).
Values joined by “and” are separate entries in the source; they are usually repeats but may differ in a detail not shown here. Equal entries are not always repeated. The whole screen tested about 16,000 compounds, of which about 5,700 (36%) were called active. Roughly 24% stayed inconclusive and do not appear here. The call rests on the fitted dose curve; in most records, active means well fitted curve in the direction sought with a large enough effect; inconclusive means small, poorly fitted or top-dose-only effect, or effect the other way; inactive means no such curve, though single readings can be large or run the other way. This is one part of the list.

The molecules below were run against Cytochrome P450 1A2 (Homo sapiens) (UniProt P05177) (assay: Cytochrome panel assay with activity outcomes). Settings: recombinant CYP, pro-luciferin dealkylation, luminescence, p450-cyp1a2; series mostly up to 57.1 µM.
On the % scale 0 is the no-effect control and ±100 the full control effect.

Cytochrome P450 1A2 (Homo sapiens), sequence (P05177 whole entry, looked up): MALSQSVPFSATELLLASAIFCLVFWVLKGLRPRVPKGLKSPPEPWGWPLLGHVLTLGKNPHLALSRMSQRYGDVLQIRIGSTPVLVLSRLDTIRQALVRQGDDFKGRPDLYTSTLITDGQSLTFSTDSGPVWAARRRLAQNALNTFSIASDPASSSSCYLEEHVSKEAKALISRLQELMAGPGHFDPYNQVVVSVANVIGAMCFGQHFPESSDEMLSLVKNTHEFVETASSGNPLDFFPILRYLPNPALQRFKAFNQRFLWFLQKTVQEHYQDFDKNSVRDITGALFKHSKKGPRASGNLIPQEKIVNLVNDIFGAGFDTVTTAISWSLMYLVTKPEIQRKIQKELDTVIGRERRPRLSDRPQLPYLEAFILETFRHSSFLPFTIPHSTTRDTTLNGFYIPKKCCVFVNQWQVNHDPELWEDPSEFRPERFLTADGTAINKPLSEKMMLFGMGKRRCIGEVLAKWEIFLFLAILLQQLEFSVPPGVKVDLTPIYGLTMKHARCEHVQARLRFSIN

activity, negative = inhibition, inactive:
C/C(CCN1CCCCc2nc(C)c(C)cc21)=N\O[C@@H](C)c1cn([C@H](CO)Cc2ccccc2)nn1 -1.07% [at 11.4 µM] and -1.23% [at 11.4 µM], CCN1C(=O)[C@H]2[C@H]3[C@H](O)[C@H](O)C/C(=N/O[C@@H](C)c4cn([C@H]5COC[C@H]5O)nn4)[C@@H]3CC[C@@H]2C1=O -9.43% [at 11.4 µM], Nc1n[nH]c2ccccc12 -9.07% [at 2.29 µM], C/C=C\C1=C(CO)[C@H](O)[C@H]2O[C@H]2[C@H]1O -3.7% [at 11.4 µM], COc1ccccc1N1CCN(CCCCNC(=O)c2ccc3ccccc3c2)CC1 -12.9% [at 25.6 µM], CC(=O)OC[C@@H]1O[C@@H](O/N=C2/C[C@@H](O)[C@@H](O)[C@@H]3[C@H]4C(=O)N(c5ccc(F)cc5F)C(=O)[C@@H]4CC[C@@H]23)[C@H](OC(C)=O)[C@H](OC(C)=O)[C@@H]1OC(C)=O 2.88% [at 11.4 µM], CO[C@H]1COC(=O)C/C=C\[C@@H](C)[C@H](OC)COC(=O)CCC[C@@H]1C -5.95% [at 11.4 µM]

AC50, active:
CSc1nc(-c2ccc(C)cc2)[nH]c1S(=O)(=O)c1ccccc1 14100 nM, Cc1cc(C)c2c(SCc3ccc(Cl)cc3Cl)nc(N)nc2n1 3160 nM, O=C(c1cccc(F)c1)N1CCC2(CCCN(c3ccc(-c4ccccc4)cc3)C2)CC1 15800 nM, O=C1c2ccccc2C(=O)N1CCCSc1ccccc1 1000 nM, COc1ccc2cc(C(=O)Nc3ccc(F)cc3)sc(=O)c2c1OC 1120 nM, CC(NC(=O)OCc1ccccc1)C(=O)NCC1CCCO1 (stereo not drawn) 12600 nM, Clc1ccccc1-c1nc(NCc2cccs2)c2ccccc2n1 1000 nM, CCn1ccnc1C[C@@H]1COc2ccccc2O1 15800 nM, Cc1ccc(N2C(=O)C(Cl)=C(NCc3ccccc3)C2=O)c(C)c1 11200 nM, Clc1ccc(-c2noc(CN3CCCCC3)n2)cc1 631 nM, CCCNC(=O)c1cc2c(C(F)(F)F)nn(C)c2s1 794 nM, CN(CCc1ccccn1)Cc1ccc(Cl)cc1Cl 7080 nM, CCOC(=O)c1cnc(-c2ccccc2)nc1Oc1cccc(Cl)c1 2510 nM, COc1ccccc1-c1cc(NCc2cccc(C)c2)ncn1 1580 nM, Cc1cccc(CNc2ccnc(-c3ccc(C(=O)N(C)C)cc3)n2)c1 25100 nM, C=CCCC(=O)Nc1nc(C)c(-c2csc(Nc3ccc(Cl)cc3)n2)s1 5010 nM, COc1cccc(-c2cncnc2N(C)Cc2ccco2)c1 10000 nM, N#Cc1cc(-c2ccc(Cl)cc2)cnc1Sc1ccccc1 398 nM, Cc1cccc(N/C(N)=N/c2nc(C)cc(C)n2)c1 12600 nM, Cc1cccc(OCCn2c(-c3ccco3)nc3ccccc32)c1 1580 nM, Cc1oc2c(C)c(O)ccc2c(=O)c1-c1ccc2ccccc2n1 2240 nM, CCOC(=O)c1cc(C#N)c(Oc2ccccc2OC)nc1-c1ccccc1 708 nM, COc1ccc2[nH]cc(CCNc3nc(-c4ccccc4OC)nc4ccccc34)c2c1 6310 nM, O=C(NCCc1ccccc1)c1noc2c1CCc1ccccc1-2 1260 nM, C=CCn1c(SCc2ccc3c(c2)OCO3)nc2scc(-c3ccco3)c2c1=O 2510 nM, C[C@@H](Cc1cccc(C(F)(F)F)c1)NCCOC(=O)c1ccccc1 794 nM, CCc1c2c(nc3cccc(C(C)C)c13)-c1cccc(=O)n1C2 501 nM, NC(=O)c1ccc([N+](=O)[O-])cc1SCc1ccccc1 8910 nM, CC(=O)c1cc(C#N)c(Oc2ccc(F)cc2)nc1C 2240 nM, CCOC(=O)c1c(NC(=O)c2c(Br)cnn2C)c(C#N)nn1-c1ccccc1 631 nM, COc1ccc(/C=N/n2cnc3c([nH]c4ccc(Br)cc43)c2=O)cc1CN1CCOCC1 12600 nM, CCCCn1nnnc1SCC(=O)c1cc(Cl)ccc1OC 4470 nM, N#C/C(=C\c1ccccc1)c1nc2ncccc2[nH]1 1260 nM, CCOc1cc(/C=N/NC(=O)COc2cccc(C)c2)ccc1OC(=O)c1cccs1 11200 nM, Cc1nc(SCC(=O)c2ccc(Cl)s2)c2oc3ccccc3c2n1 141 nM

AC50, inactive:
CC(C)CN1CCCC2(CCN(C(=O)c3cccc(F)c3)CC2)C1, Cc1sc(NC(=O)/C=C/c2ccc(C(C)C)cc2)c(C#N)c1C, CCn1nccc1C(=O)Nc1nc2ccccc2n1CCN1CCCCC1, Cc1cnc(CNc2ncncc2-c2c(C)noc2C)cn1, COc1cc(/C=N\NC(=O)C2C(=O)NCC2c2ccccc2)cc(OC)c1O (stereo not drawn), CCOC(=O)c1cnc2cc(-c3ccc(C(C)(C)C)cc3)nn2c1N, CC(=O)Nc1cccc(C(=O)OCc2ccc(C(=O)Oc3ccc(Cl)cc3)cc2)c1, COc1ccc(NC(=O)N2CCCC3(CCN(S(=O)(=O)c4ccccc4)CC3)C2)cc1, N#Cc1cccc(NC(=O)N2CCC3(CC2)CCN(C(=O)c2ccco2)CC3)c1, COCC(=O)N1CCC2(CC1)CN(Cc1ccccc1OC)C2, COc1cc2c(cc1OC)C(C(=O)Nc1ccc3c(c1)OCCO3)C(c1cccnc1)N(C)C2=O (stereo not drawn), C#CCN(C)Cc1ccccc1, Cc1ccccc1C(=O)NN(C)c1nc2ccccc2nc1C(F)(F)F, C[N+](C)(C)CC[N+]1(C)Cc2c(Cl)c(Cl)c(Cl)c(Cl)c2C1, COc1ccc(C(=O)NC2CCN(C(=S)Nc3cccc(C)c3)CC2)cc1, CN(Cc1ccco1)c1cc(-c2ccoc2)ncn1, CC1(C)CC(=O)C(C=NCCN2CCN(C(=S)Nc3ccc(F)cc3)CC2)=C(O)C1, O=C(c1ccccc1)c1ccc(OCC(O)CN2CCN(Cc3ccccc3)CC2)cc1 (stereo not drawn), COc1ccc(C(=O)NC2(C(F)(F)F)C(=O)Nc3c2c(=O)[nH]c(=O)n3CCc2ccc(OC)c(OC)c2)cc1 (stereo not drawn), C[C@H](Oc1ccccc1)C(=O)N[C@@H]1C(=O)N2[C@@H]1SC(C)(C)[C@@H]2C(=O)O, CC(=O)NC(CCS(C)(=O)=O)C(=O)Nc1c(F)cccc1F (stereo not drawn)
